In PMC11102866, “Nucleosome-bound NR5A2 structure reveals pioneer factor mechanism by DNA minor groove anchor competition”:
Numbering of substitutions follows the chain as printed. In names and notes the source's numbering stands.

Key:
[1] = target: NR5A2 wild type;histone octamer (Homo sapiens;, UniProt O00482;C0HKE1;Q6ZWY9;P84244;P62806 1-541;2-130;2-126;2-136;2-103, |); assay: SeEN-seq (EMSA of nucleosome library followed by sequencing); 0.8 uM human NR5A2; 20 mM Tris-HCl pH 7.5, 120 mM NaCl, 1 mM MgCl2, 10 uM ZnCl2, 1 mM DTT, 100 ug/ml BSA, room temperature, 30 min; 0.1 uM nucleosome library; high values mean tight binding
[2] = target: mouse Nr5a2 wild type;histone octamer (Mus musculus;, UniProt P45448;C0HKE1;Q6ZWY9;P84244;P62806 1-560;2-130;2-126;2-136;2-103, |); assay: SeEN-seq (EMSA of nucleosome library followed by sequencing); 1.2 uM mouse Nr5a2; 20 mM Tris-HCl pH 7.5, 120 mM NaCl, 1 mM MgCl2, 10 uM ZnCl2, 1 mM DTT, 100 ug/ml BSA, room temperature, 30 min; 0.1 uM nucleosome library; high values mean tight binding

B1: 4 (nucleosome)
DNA 1: ATCCTGTCAAGGCCAGGTGCCGAGGCCGCTCAATTGGTCGTAGACAGCTCTAGCACCGCTTAAACGCACGTACGCGCTGTCCCCCGCGTTTTAACCGCCAAGGGGATTACTCCCTAGTCTCCAGGCACGTGTCAGATATATACATCCTGTGAT
DNA 2: ATCACAGGATGTATATATCTGACACGTGCCTGGAGACTAGGGAGTAATCCCCTTGGCGGTTAAAACGCGGGGGACAGCGCGTACGTGCGTTTAAGCGGTGCTAGAGCTGTCTACGACCAATTGAGCGGCCTCGGCACCTGGCCTTGACAGGAT
modifications: reconstituted with mouse histones H2A, H2B, H3.3 and H4
For B1, the binding signal [1] was 4.82 log2 enrichment (bound/unbound, relative to Widom 601) and the binding signal [2] was 3.77 log2 enrichment (bound/unbound, relative to Widom 601).

B2: 35 (nucleosome)
DNA 1: B1 DNA 1 with T7G, C8A, A9G, G11A, G12T, A15C, G40A, T41A, A42G, A44C
DNA 2: B1 DNA 2 with T110G, T112C, A113T, C114T, T139G, C142A, C143T, T145C, G146T, A147C
modifications: reconstituted with mouse histones H2A, H2B, H3.3 and H4
B2 was tested, and the binding signal [1] was 0.694 log2 enrichment (bound/unbound, relative to Widom 601) and the binding signal [2] was 0.841 log2 enrichment (bound/unbound, relative to Widom 601).

B3: 32 (nucleosome)
DNA 1: ATCCTGGAGAATCCCGGTGCCGAGGCCGCTCAATTCAAGGCCAACAGCTCTAGCACCGCTTAAACGCACGTACGCGCTGTCCCCCGCGTTTTAACCGCCAAGGGGATTACTCCCTAGTCTCCAGGCACGTGTCAGATATATACATCCTGTGAT
DNA 2: ATCACAGGATGTATATATCTGACACGTGCCTGGAGACTAGGGAGTAATCCCCTTGGCGGTTAAAACGCGGGGGACAGCGCGTACGTGCGTTTAAGCGGTGCTAGAGCTGTTGGCCTTGAATTGAGCGGCCTCGGCACCGGGATTCTCCAGGAT
modifications: reconstituted with mouse histones H2A, H2B, H3.3 and H4
With B3 the binding signal [1] was 1.82 log2 enrichment (bound/unbound, relative to Widom 601) and the binding signal [2] was 1.7 log2 enrichment (bound/unbound, relative to Widom 601).

B4: 33 (nucleosome)
DNA 1: B3 DNA 1 with C36T, A37C, G39A, C41G, A43C
DNA 2: B3 DNA 2 with T111G, G113C, C115T, T117G, G118A
modifications: reconstituted with mouse histones H2A, H2B, H3.3 and H4
B4 was tested, and the binding signal [1] was 2.48 log2 enrichment (bound/unbound, relative to Widom 601) and the binding signal [2] was 2.25 log2 enrichment (bound/unbound, relative to Widom 601).

B5: 34 (nucleosome)
DNA 1: B3 DNA 1 with C36G, A37T, A38C, G39A, G40A, C41G, C42G, A43C, A44C, C45A
DNA 2: B3 DNA 2 with G109T, T110G, T111G, G112C, G113C, C114T, C115T, T116G, T117A, G118C
modifications: reconstituted with mouse histones H2A, H2B, H3.3 and H4
For B5, the binding signal [1] was 1.32 log2 enrichment (bound/unbound, relative to Widom 601) and the binding signal [2] was 1.03 log2 enrichment (bound/unbound, relative to Widom 601).

B6: 38 (nucleosome)
DNA 1: B3 DNA 1 with C36G, A37G, A38T, G39C, C41T, C45G, A46G, G47C, T49A
DNA 2: B3 DNA 2 with A105T, C107G, T108C, G109C, G113A, C115G, T116A, T117C, G118C
modifications: reconstituted with mouse histones H2A, H2B, H3.3 and H4
B6 was tested, and the binding signal [1] was 0.852 log2 enrichment (bound/unbound, relative to Widom 601) and the binding signal [2] was 0.628 log2 enrichment (bound/unbound, relative to Widom 601).

B7: 36 (nucleosome)
DNA 1: ATCCTGGAGAATCCCGGTGCCGAGGCCGCTCAATTGGTTCAAGGCCACTCTAGCACCGCTTAAACGCACGTACGCGCTGTCCCCCGCGTTTTAACCGCCAAGGGGATTACTCCCTAGTCTCCAGGCACGTGTCAGATATATACATCCTGTGAT
DNA 2: ATCACAGGATGTATATATCTGACACGTGCCTGGAGACTAGGGAGTAATCCCCTTGGCGGTTAAAACGCGGGGGACAGCGCGTACGTGCGTTTAAGCGGTGCTAGAGTGGCCTTGAACCAATTGAGCGGCCTCGGCACCGGGATTCTCCAGGAT
modifications: reconstituted with mouse histones H2A, H2B, H3.3 and H4
In the case of B7, the binding signal [1] is reported as 0.81 log2 enrichment (bound/unbound, relative to Widom 601) and the binding signal [2] is reported as 0.77 log2 enrichment (bound/unbound, relative to Widom 601).

B8: 37 (nucleosome)
DNA 1: B7 DNA 1 with T39C, C40T, A41C, G43A, C45G, A47C, C48A
DNA 2: B7 DNA 2 with G106T, T107G, G109C, C111T, T113G, G114A, A115G
modifications: reconstituted with mouse histones H2A, H2B, H3.3 and H4
B8 was tested, and the binding signal [1] was 0.722 log2 enrichment (bound/unbound, relative to Widom 601) and the binding signal [2] was 0.546 log2 enrichment (bound/unbound, relative to Widom 601).
